Laboratory results published in the supplement of paper PMC3334620.
The full ranking holds about 33,000 sequences; the median of “E-score (-0.5 to 0.5)” is about -0.056, and the highest 2% start at about 0.38. The sample holds the highest values, similar sequences and a random draw of the others, so the mix is not that of the screen.

target: Stb4 (UniProt P50104); assay: PBM E-score (8-mer binding enrichment) (E-score (-0.5 to 0.5)); higher = stronger / more preferred TF binding; conditions: protein concentration: 200 nM; construct: GST-DNA-binding domain
Protocol: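 Universal 'all 10-mer' protein binding microarrays (Agilent AMADID 015681) probed with GST-tagged S. cerevisiae TFs (full-length or DBD) made by in vitro transcription/translation (PURExpress), about 100-200 nM. Bound TF was detected with fluorescent anti-GST. Each ungapped 8-mer (which stands for itself and its reverse complement) is scored by the PBM enrichment score (E-score), a modified Wilcoxon-Mann-Whitney statistic from -0.5 to +0.5, computed with the Universal PBM Analysis Suite. Scale: above 0.35 generally sequence-specific binding.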

Chain of UniProt P50104 (P50104 whole entry, the tested form may be a part): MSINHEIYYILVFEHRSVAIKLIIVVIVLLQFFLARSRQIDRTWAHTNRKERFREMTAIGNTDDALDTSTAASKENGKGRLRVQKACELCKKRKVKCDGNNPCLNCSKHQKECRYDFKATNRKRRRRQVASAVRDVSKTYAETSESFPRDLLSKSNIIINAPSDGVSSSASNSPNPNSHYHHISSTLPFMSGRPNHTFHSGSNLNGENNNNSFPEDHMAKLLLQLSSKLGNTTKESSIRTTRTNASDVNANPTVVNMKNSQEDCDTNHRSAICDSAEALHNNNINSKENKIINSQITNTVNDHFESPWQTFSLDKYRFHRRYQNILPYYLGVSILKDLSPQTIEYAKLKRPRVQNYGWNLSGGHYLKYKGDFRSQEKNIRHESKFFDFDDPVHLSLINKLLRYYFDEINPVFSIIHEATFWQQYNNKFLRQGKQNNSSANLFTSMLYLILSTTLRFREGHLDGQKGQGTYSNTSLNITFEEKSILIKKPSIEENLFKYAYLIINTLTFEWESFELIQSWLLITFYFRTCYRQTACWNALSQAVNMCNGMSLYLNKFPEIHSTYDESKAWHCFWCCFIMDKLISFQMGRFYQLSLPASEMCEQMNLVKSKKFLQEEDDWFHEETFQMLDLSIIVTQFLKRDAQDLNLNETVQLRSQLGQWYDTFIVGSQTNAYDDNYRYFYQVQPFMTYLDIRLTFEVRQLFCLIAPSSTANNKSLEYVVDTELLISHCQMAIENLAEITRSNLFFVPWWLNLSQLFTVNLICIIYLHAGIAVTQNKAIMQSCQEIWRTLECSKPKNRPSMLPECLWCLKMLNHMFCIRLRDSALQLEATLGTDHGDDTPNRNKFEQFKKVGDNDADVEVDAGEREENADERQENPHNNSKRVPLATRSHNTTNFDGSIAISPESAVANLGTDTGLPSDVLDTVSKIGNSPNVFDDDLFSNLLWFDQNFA

In order of falling “PBM E-score” value:
1. ACATCCGA  0.486
2. TCATCCGA  0.473
3. CTCGGCTA  0.472
4. GCCGAGCC  0.463
5. TCCGAGCA  0.458
6. GTTGCCGA  0.458
7. CCATCCGA  0.453
8. AATATCCG  0.452
9. CTCTCGGA  0.452
10. ATTGCCGA  0.451
11. AATTCGGA  0.447
12. ACATCCGG  0.447
13. ATCTCGGC  0.442
14. AAGCTCGG  0.439
15. CCCGAGCC  0.438
16. CGGAAGCA  0.435
17. CCCGAGCG  0.43
18. GATTCGGA  0.43
19. TATTCGGA  0.426
20. ATTTTCGG  0.423
21. CTCGGCTC  0.422
22. ACTTTCGG  0.416
23. CGGAAGCC  0.41
24. CATTCGGC  0.409
25. CCCGAGCA  0.405
26. CATATCCG  0.403
27. ATCGGCTA  0.403
28. CCGCCGAA  0.4
29. ATATTCGG  0.399
30. CTCGGCGA  0.397
31. CTCTCGGC  0.397
32. CTTGCCGA  0.396
33. CCGCCGAG  0.394
34. AATTTCGG  0.393
35. ATATTCCG  0.393
36. GATTCGGC  0.393
37. CAGCTCGG  0.392
38. AATTCGGG  0.39
39. AAATTCGG  0.389
40. AGATTCCG  0.389
41. TCCGACCA  0.388
42. GCGCCGAA  0.388
43. AAATTCCG  0.387
44. TCCGACGA  0.386
45. CTCGGCGC  0.383
46. CATTCGGA  0.383
47. ACCGAGCG  0.38
48. GTCGGCTA  0.377
49. ACCGAGCA  0.374
50. CGGAAGGC  0.373
51. AACTCGGC  0.364
52. GCCGAGCA  0.357
53. AATTCGGC  0.357
54. ACCGAGCC  0.356
55. ACGCCGAG  0.352
56. ACATCCGT  0.348
57. CATTCGGG  0.343
58. CCCGACGA  0.34
59. CCATCCGG  0.332
60. ATCGGCTG  0.328
61. AGGTCCCG  0.325
62. TCGCCGAA  0.32
63. ATATTCCC  0.32
64. ACGCCGAA  0.317
65. ATTGCCGG  0.301
66. CACGGCTA  0.299
67. GCCGACGA  0.285
68. CCATCCGC  0.28
69. ATCGGCTC  0.279
70. AATTCGGT  0.278
71. GGAGCGGA  0.26
72. AATATCCC  0.247
73. ATCGGCGA  0.226
74. CCGCCGAC  0.217
75. GCCGACCA  0.207
76. ATCGGCGC  0.205
77. CGAGCACC  0.204
78. GCGCCGAC  0.195
79. CGCGGCTC  0.191
80. CTTGCCGC  0.18
81. AAATTCCC  0.167
82. AACGGCTA  0.16
83. CAGCGCGG  0.148
84. CGCGAGCC  0.143
85. ACCGACCA  0.141
86. AGATTCCC  0.127
87. GTCGGCGA  0.126
88. AATTTCGC  0.123
89. CGATGATA  0.122
90. ATTGCCGC  0.121
91. AAATTCGT  0.117
92. CGGTGGCC  0.114
93. GGAGGTAC  0.112
94. GGGGACAA  0.109
95. CGCGGCGC  0.106
96. ATCTGACC  0.104
97. GGCTATAA  0.104
98. CCATAGCC  0.0889
99. CACAACGA  0.0887
100. AATTCGTA  0.0882
101. AGGAAGCC  0.0867
102. ACAAACCC  0.0864
103. ACGGTGTC  0.0812
104. CTATTCCC  0.0798
105. CCGCTCTA  0.0787
106. AATATCCA  0.0783
107. GATTCGTA  0.0772
108. ATATTCGA  0.0718
109. GGCACACC  0.0691
110. CCGCCGCA  0.0672
111. GCCTCTCA  0.0652
112. GGGAAGCA  0.0636
113. CCACTCTC  0.0625
114. CATATCCC  0.0584
115. CCGCGCAA  0.0559
116. ATCTCGCC  0.0501
117. ATTGGTTC  0.0474
118. CCTCTGGC  0.0427
119. GATAAGAC  0.0398
120. GGACATAC  0.0378
121. AAATTCGC  0.0337
122. ATATTCCA  0.0331
123. AAGCTCGA  0.0225
124. GTTATCCA  0.0169
125. CACCCAGC  0.0106
126. GCGCATTA  0.00939
127. AGCAGTAC  0.0047
128. ATTAACAC  0.00046
129. GTACATCA  -0.00531
130. GCGACCCA  -0.00585
131. CATTCGTC  -0.0104
132. GAGCCTGC  -0.0113
133. CGCGACTC  -0.0117
134. CGCGAGCG  -0.016
135. GATTCGCA  -0.0177
136. CACCTGCG  -0.018
137. ACTTTCGA  -0.0194
138. AGGCTCCC  -0.0221
139. GATTCGCC  -0.0248
140. AATGTTTG  -0.0254
141. GGCGTTCA  -0.0303
142. ATTTTCGC  -0.0335
143. AGATGAAC  -0.0339
144. ATATTCGC  -0.034
145. ACATATCT  -0.0348
146. GCGCAAAC  -0.0362
147. CGCCTGCC  -0.0366
148. AAGCTCGC  -0.0388
149. GACAAAAC  -0.0388
150. TCCAGTCA  -0.0411
151. CTCGAGCA  -0.0413
152. AAATCTCA  -0.0445
153. CGGTCCAG  -0.0508
154. GATGCCAC  -0.0531
155. AAATTCCA  -0.0536
156. ATGGGACA  -0.0554
157. GATCACCA  -0.056
158. CTCTCGTC  -0.0633
159. GACGAGCC  -0.0685
160. GTTGCCCA  -0.0723
161. CATTCGCC  -0.0759
162. CACTCTTC  -0.0762
163. ACATCCTG  -0.0816
164. AAGAAACG  -0.084
165. ACATCCCA  -0.0846
166. GAAGTTGA  -0.085
167. CACAGATG  -0.0862
168. GTGGTCCA  -0.0876
169. GTCGTCCA  -0.096
170. CAACTCAA  -0.0984
171. GCAGCCAA  -0.103
172. ATTACCAG  -0.105
173. AAAAAGGT  -0.106
174. AGGAAGCA  -0.109
175. AACCAAGC  -0.109
176. ATGCAAAT  -0.115
177. GTCGAAAA  -0.122
178. CAGCTCGC  -0.13
179. CATATGAC  -0.132
180. CTACGAGC  -0.133
181. CCCTTGAG  -0.134
182. GAATCCAC  -0.134
183. GAGCAGGC  -0.135
184. ATCAGCAC  -0.139
185. ATTAGGCA  -0.144
186. CAGCTCGA  -0.144
187. TATTCGCA  -0.147
188. CTCTCGCA  -0.148
189. GCGTCTGA  -0.15
190. AATTTCGA  -0.152
191. CTTGCAGC  -0.153
192. CCTTAGTC  -0.155
193. CGTGACTA  -0.158
194. GTTGCCAA  -0.164
195. TGCGAGCA  -0.165
196. GCCCACGC  -0.168
197. AGTTAGAG  -0.174
198. CACTGCCA  -0.176
199. CATATCCA  -0.178
200. CACGAGCA  -0.18
201. TCATCCCA  -0.181
202. CGCGAAAG  -0.185
203. AATTCGAA  -0.191
204. TCATCCAA  -0.191
205. CTATCGAG  -0.194
206. CATTCGTA  -0.194
207. CCAAGTAC  -0.196
208. TATTCGAA  -0.2
209. ACTAGGTA  -0.202
210. CCTACCCA  -0.208
211. AGATTCCT  -0.216
212. ACCCATAG  -0.221
213. GATTCGAC  -0.233
214. CAGGTGGA  -0.236
215. ACTTTCGC  -0.239
216. AGTGACAT  -0.243
217. ATTTTCGA  -0.256
218. GACCACGA  -0.259
219. ACATCCAG  -0.261
220. CAGTGTGG  -0.271
221. CTTGCCTA  -0.286
222. CTCTCGAC  -0.293
223. ACGTCCCT  -0.32
224. CAGGTGTA  -0.327
225. CTCTCGAA  -0.356
226. AGTCCCCA  -0.364
